PubChem BioAssay (NCI)
This is part of a sample that, as a whole, favours compounds with a hit. Of some 83,000 tested, about 20% had one in any assay.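 Values shown are percent growth following 48 h exposure of cells in 96-well plates to a single concentration of compound; below 10 was considered active.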 Unmarked numbers belong to inactive results. The source made the active and inactive calls.

Assays:
Assay in all cases: NCI-60 one-dose screen, 48 h (100 = growth as untreated, 0 = no growth, -100 = all killed)
Conditions in all cases: 10 µM unless noted
SR leukemia = system: SR leukemia
RPMI-8226 leukemia = system: RPMI-8226 leukemia
OVCAR-8 ovarian = system: OVCAR-8 ovarian
OVCAR-4 ovarian = system: OVCAR-4 ovarian
SK-OV-3 ovarian = system: SK-OV-3 ovarian
OVCAR-3 ovarian = system: OVCAR-3 ovarian
HS 578T breast = system: HS 578T breast
NCI/ADR-RES ovarian = system: NCI/ADR-RES ovarian
T-47D breast = system: T-47D breast
BT-549 breast = system: BT-549 breast
MDA-MB-435 melanoma = system: MDA-MB-435 melanoma
SW-620 colon = system: SW-620 colon
MCF7 breast = system: MCF7 breast
HCT-116 colon = system: HCT-116 colon
HCC-2998 colon = system: HCC-2998 colon
KM12 colon = system: KM12 colon
IGROV1 ovarian = system: IGROV1 ovarian
OVCAR-5 ovarian = system: OVCAR-5 ovarian

| SMILES | growth (SR leukemia) | growth (RPMI-8226 leukemia) | growth (OVCAR-8 ovarian) | growth (OVCAR-4 ovarian) | growth (SK-OV-3 ovarian) | growth (OVCAR-3 ovarian) | growth (HS 578T breast) | growth (NCI/ADR-RES ovarian) | growth (T-47D breast) | growth (BT-549 breast) | growth (MDA-MB-435 melanoma) | growth (SW-620 colon) | growth (MCF7 breast) | growth (HCT-116 colon) | growth (HCC-2998 colon) | growth (KM12 colon) | growth (IGROV1 ovarian) | growth (OVCAR-5 ovarian) [%] |
| --- | --- | --- | --- | --- | --- | --- | --- | --- | --- | --- | --- | --- | --- | --- | --- | --- | --- | --- |
| CCOC(=O)c1sc(NC(=O)COc2ccc(/C=C3\CCc4cc(OC)ccc4C3=O)cc2)nc1C | 44.3% | 42.5% | 90.5% | 92.6% | 122% | 105% | 94.4% | 86.6% | 86.6% | 51.8% | 87.1% | 99.5% | 112% | 105% | 104% | – | – | – |
| COc1cccc(/C=N/Nc2nc3ccccc3s2)c1OC | 45.9% | 74.8% | 76.5% | 92.2% | 78.5% | 98.3% | 97.9% | 91.7% | 67.5% | 78.5% | 91.5% | 96.7% | 63.2% | 42.5% | – | 70.5% | – | – |
| CCCCCc1c(C)[nH]c(/C=C2\N=C(c3ccc[nH]3)C=C2Oc2ccc(Cl)cc2)c1C | -9.44% [100 µM] (active) | -32.8% [100 µM] (active) | -21.5% [100 µM] (active) | 12.6% [100 µM] | 1.44% [100 µM] (active) | -96.2% [100 µM] (active) | 3.26% [100 µM] (active) | 5.31% [100 µM] (active) | – | 0.41% [100 µM] (active) | -71.7% [100 µM] (active) | -31.7% [100 µM] (active) | -68.5% [100 µM] (active) | -89.8% [100 µM] (active) | -17% [100 µM] (active) | -75.5% [100 µM] (active) | 13.3% [100 µM] | – |
| COc1cc(OC)c2c(c1Cl)O[C@]1(C2=O)C(OCc2ccccc2)=CC(=O)C[C@H]1C | 7.41% (active) | -4.76% (active) | – | 39.2% | 10.2% | -23.5% (active) | 18.7% | 7.55% (active) | 8.09% (active) | 24.2% | -44.5% (active) | 19.8% | 12.7% | 7.75% (active) | -5.11% (active) | 7.93% (active) | 3.14% (active) | 17.2 |
| C[C@H]1c2cccc(O)c2C(O)=C2C(=O)[C@]3(O)C(O)=C(C(N)=O)C(=O)[C@@H](N(C)C)[C@@H]3[C@@H](O)[C@@H]21 | 30% | 27% | 33.5% | 66.8% | 70.2% | 49% | 69.8% | 66% | 53.1% | 33.8% | 50.7% | 65.9% | 58.9% | 18.6% | 27.1% | 54.1% | – | – |
| COC(=O)[C@H](Cc1cnc[nH]1)NC(=O)[C@@H](NC(=O)Nc1cc(C(F)(F)F)cc(C(F)(F)F)c1)C(C)C | -37% [100 µM] (active) | -53% [100 µM] (active) | -83.6% [100 µM] (active) | -85.1% [100 µM] (active) | -100% [100 µM] (active) | -100% [100 µM] (active) | – | 73.9% [100 µM] | -63.5% [100 µM] (active) | -90.7% [100 µM] (active) | -91.1% [100 µM] (active) | -48.2% [100 µM] (active) | -53.1% [100 µM] (active) | -89.5% [100 µM] (active) | -82.2% [100 µM] (active) | -94.6% [100 µM] (active) | -80.5% [100 µM] (active) | – |
| NS(=O)(=O)c1ccc(-n2ncc3c(N/N=C/c4ccccc4)ncnc32)cc1 | 50.8% | 83.4% | 55.5% | 54.3% | 107% | 99.9% | 113% | 87.6% | 94.6% | 113% | 88.4% | 94.6% | 91% | 83.2% | 74.7% | 102% | 76.5% | – |
| Nc1nc(Nc2ccccc2SSc2ccccc2Nc2nc(N)nc(-c3cccc(Cl)c3)n2)nc(-c2cccc(Cl)c2)n1 | 39.3% | 89.6% | 90.7% | 120% | 133% | 96.2% | 105% | – | 68.9% | 94.3% | 101% | 104% | – | 90.9% | 110% | 77% | 69.7% | – |
| N#Cc1ncc(-c2ccc(C(F)(F)F)cc2)c(NC2CCCCCC2)n1 | 52.6% | -5.45% (active) | – | 12.6% | 73.6% | 1.17% (active) | 46.5% | 69.8% | 7.65% (active) | 49.5% | 8.67% (active) | 19.9% | 14% | 15.6% | 73.2% | 22.3% | 32.5% | 38.8 |
